# Experimental data from PubChem BioAssay.
# Active and inactive are the calls of the source. Unless noted, the rule behind the calls is not given here.
# Legend:
# [1] = A549 cell viability effects, profiling panel, calcein-AM fluorescence, 48 h, basal (AID 1162); conditions: higher = more signal; note: test concentration not given here
# [2] = adipocyte viability effects, profiling panel, cell-based, 3T3-L1 adipocytes, calcein-AM fluorescence, 48 h, basal (AID 1163); conditions: 3T3-L1 adipocytes viability, higher = more signal; note: test concentration not given here
# [3] = HepG2 cell viability effects, profiling panel, calcein-AM fluorescence, 48 h, basal (AID 1164); conditions: higher = more signal; note: test concentration not given here
# [4] = MM1S cell viability effects, profiling panel, calcein-AM fluorescence, 48 h, basal (AID 1165); conditions: higher = more signal;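 note: viability of MM1S multiple myeloma cells under basal unstimulated conditions; test concentration not given here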
# [5] = basal RPMI8226 viability, no added stimulus, profiling panel, cell-based, calcein-AM fluorescence, 48 h, PK04 Diversity Set (AID 1166); conditions: RPMI8226 myeloma viability, higher = more signal;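 note: cells grown under basal conditions without added stimulus; test concentration not given here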
# [6] = basal HepG2 mitochondrial membrane potential changes, profiling panel, cell-based, JC-1 fluorescence, 24 h, 100 nL compound (AID 1167); conditions: higher = more signal; note: test concentration not given here
# [7] = basal 3T3-L1 adipocyte mitochondrial potential changes, profiling panel, cell-based, JC-1 fluorescence, 3T3-L1 adipocytes, 24 h, 100 nL compound (AID 1168); conditions: JC-1 mitochondrial fluorescence, higher = more signal, called active from +8 up or from −8 down; note: test concentration not given here
# [8] = basal RPMI8226 mitochondrial membrane potential changes, profiling panel, cell-based, JC-1 fluorescence, 24 h, 100 nL compound (AID 1169); conditions: RPMI8226 myeloma, JC-1 mitochondrial potential fluorescence, higher = more signal; note: test concentration not given here
# [9] = basal MM1S mitochondrial membrane potential changes, profiling panel, cell-based, JC-1 fluorescence, 24 h, 100 nL compound (AID 1170); conditions: higher = more signal; note: test concentration not given here
# [10] = A549 lung cancer cell viability effects, profiling panel, resazurin fluorescence, 24 h, PK04 Diversity Set (AID 1171); conditions: higher = more signal, called active from +8 up or from −8 down; note: test concentration not given here
# [11] = HepG2 liver cancer cell viability effects, profiling panel, resazurin fluorescence, 24 h, PK04 Diversity Set (AID 1172); conditions: higher = more signal; note: test concentration not given here
# [12] = basal S. cerevisiae growth modulation, no modifier, primary screen, OD600, strain BY4716, 24 h, basal condition (AID 1173); conditions: OD600, 24 h, higher = more signal, called active from +8 up or from −8 down
# [13] = MM1S myeloma cell viability, profiling panel, resazurin fluorescence, basal, 24 h, PK04 Diversity Set (AID 1174); conditions: higher = more signal, called active from +8 up or from −8 down;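 note: MM1S multiple myeloma cell line; test concentration not given here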
# [14] = biological target: Dihydroorotate dehydrogenase (quinone), mitochondrial (Plasmodium falciparum (isolate 3D7)) (UniProt Q08210); experiment: PfDHODH enzyme inhibitors, primary screen, biochemical, C-terminal His tag, absorbance 600 nm (AID 1175); conditions: DCIP absorbance 600 nm, higher = more signal, called active from +8 up or from −8 down;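 note: recombinant parasite enzyme with a five histidine tag at its C terminus; test concentration not given here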
# [15] = P. aeruginosa biofilm formation inhibitors, primary screen, strain PAO1, LB-PBS medium, absorbance 600 nm (AID 1176); note: test concentration not given here; conditions: P. aeruginosa PAO1 growth/biofilm, A600, 12 h; higher = more signal
# [16] = S. cerevisiae RM11-1a growth modifiers, primary screen, strain RM11-1a, OD600, basal, 24 h (AID 1177); conditions: OD600, 24 h, higher = more signal, called active from +8 up or from −8 down;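 note: cultures grown under basal conditions with no added stressor; test concentration not given here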
# [17] = E. coli acrAB mutant growth effects, primary screen, E. coli filamentation inducers, strain DRC39, OD650, 24 h (AID 1178); conditions: higher = more signal, called active from +8 up or from −8 down;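 note: growth measured as culture turbidity by optical density at 650 nm; test concentration not given here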
# [18] = E. coli acrAB mutant growth effects, primary screen, E. coli filamentation inducers, strain DRC39, OD650, 48 h (AID 1179);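 note: screen aims at cell division blockers that make cells filament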; conditions: E. coli DRC39 delta-acrAB growth, higher = more signal, called active from +8 up or from −8 down
# [19] = RPMI8226 myeloma cell viability, profiling panel, resazurin fluorescence, basal, 24 h, PK04 Diversity Set (AID 1180); conditions: higher = more signal;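 note: RPMI8826 multiple myeloma cell line at 5000 cells per well; test concentration not given here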
# [20] = biological target: E3 ubiquitin-protein ligase XIAP (Homo sapiens) (UniProt P98170); experiment: XIAP binders, primary screen, biophysical, small-molecule microarray, fluorescence 635 nm (AID 1181); conditions: small-molecule microarray binding, higher = more signal;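 note: score merges 667 nm emission and signal to noise over triplicate slides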
# Sequence of E3 ubiquitin-protein ligase XIAP (Homo sapiens) (P98170 whole entry, looked up): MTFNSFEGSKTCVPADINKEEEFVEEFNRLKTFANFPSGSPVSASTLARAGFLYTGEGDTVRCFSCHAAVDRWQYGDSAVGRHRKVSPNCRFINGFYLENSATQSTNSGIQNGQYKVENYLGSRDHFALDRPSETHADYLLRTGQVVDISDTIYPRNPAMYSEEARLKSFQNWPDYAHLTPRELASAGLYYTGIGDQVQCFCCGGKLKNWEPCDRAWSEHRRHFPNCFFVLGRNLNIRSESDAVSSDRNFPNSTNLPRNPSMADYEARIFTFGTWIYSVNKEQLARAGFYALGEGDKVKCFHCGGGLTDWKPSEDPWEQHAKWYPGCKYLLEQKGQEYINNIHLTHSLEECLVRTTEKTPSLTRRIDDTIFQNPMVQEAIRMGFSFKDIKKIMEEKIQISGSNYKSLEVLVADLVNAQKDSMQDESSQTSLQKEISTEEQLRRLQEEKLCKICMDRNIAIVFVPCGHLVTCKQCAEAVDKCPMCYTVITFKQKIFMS
# Sequence of Dihydroorotate dehydrogenase (quinone), mitochondrial (Plasmodium falciparum (isolate 3D7)) (Q08210 whole entry, looked up): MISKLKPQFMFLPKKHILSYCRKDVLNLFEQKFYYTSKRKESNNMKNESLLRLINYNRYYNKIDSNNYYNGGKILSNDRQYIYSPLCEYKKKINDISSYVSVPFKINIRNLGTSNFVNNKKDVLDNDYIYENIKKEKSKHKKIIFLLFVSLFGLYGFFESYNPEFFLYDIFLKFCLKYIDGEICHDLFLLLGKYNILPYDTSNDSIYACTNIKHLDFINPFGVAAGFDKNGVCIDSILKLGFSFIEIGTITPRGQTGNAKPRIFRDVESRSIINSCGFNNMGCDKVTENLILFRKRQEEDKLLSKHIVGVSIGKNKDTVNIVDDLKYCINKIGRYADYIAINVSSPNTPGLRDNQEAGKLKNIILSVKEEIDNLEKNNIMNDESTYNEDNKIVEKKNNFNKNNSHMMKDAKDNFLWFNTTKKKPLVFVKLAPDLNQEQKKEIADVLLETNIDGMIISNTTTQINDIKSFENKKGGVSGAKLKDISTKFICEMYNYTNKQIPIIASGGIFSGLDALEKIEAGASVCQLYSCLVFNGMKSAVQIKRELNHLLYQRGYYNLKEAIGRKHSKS
Structure (SMILES),z-score [1],z-score [2],z-score [3],z-score [4],z-score [5],z-score [6],z-score [7],z-score [8],z-score [9],z-score [10],z-score [11],z-score [12],z-score [13],composite z-score [14],z-score [15],z-score [16],z-score [17],z-score [18],z-score [19],composite z-score [20]
CCCCCN1CC=CC23O[C@@H]4/C=C\CCC(C)OC(=O)C4[C@H]2C(=O)N(CCCCCCO)[C@@H]3C1=O (stereo not given in full),0.29,0.644,0.822,1.6,0.656,0.589,0.785 (inactive),-0.141,-0.459,0.944 (inactive),1.1,-0.262 (inactive),0.798 (inactive),-1.35 (inactive),0.165 (inactive),0.422 (inactive),1.11 (inactive),0.848 (inactive),1.26,-0.359
CC(C)N1CC=CC23O[C@@H]4/C=C\CCCOC(=O)C4[C@H]2C(=O)N(CCCCCCO)[C@@H]3C1=O (stereo not given in full),1.46,-0.377,0.922,1.49,0.0006,1.14,-0.0751 (inactive),-0.659,1.23,1.51 (inactive),0.95,-1.13 (inactive),1.3 (inactive),-0.475 (inactive),-0.401 (inactive),0.0759 (inactive),1.62 (inactive),1.93 (inactive),0.708,0.0537
CCCCC=C[C@@H](NC(=O)c1ccccc1)c1ccccc1,-1.07,-0.417,-1.02,-0.842,-2.29,0.18,-1.04 (inactive),0.135,-0.434,0.962 (inactive),-0.35,0.483 (inactive),0.0386 (inactive),-0.845 (inactive),1.43 (inactive),0.0455 (inactive),-1.44 (inactive),-1.29 (inactive),-0.321,0.0348
CC(C)CNC(=O)[C@@H]1c2ccccc2C(=O)N(C2CCCCC2)[C@H]1c1ccc(CO)cc1,2.93,0.258,1.41,0.0402,0.424,4.35,1.16 (inactive),0.301,-0.605,2.26 (inactive),1.12,-0.664 (inactive),1.5 (inactive),0.246 (inactive),0.292 (inactive),-1.22 (inactive),1.49 (inactive),1.59 (inactive),1.34,-0.234
CN1C(=O)C2C(C1=O)C1C=C(CCCO)C2C(c2cccs2)N1Cc1cc2c(cc1Br)OCO2 (stereo not given),0.952,0.225,0.557,-0.635,-1.44,-0.129,-0.859 (inactive),-0.309,0.872,-0.0723 (inactive),-0.0567,-1.67 (inactive),-0.35 (inactive),-0.539 (inactive),-0.131 (inactive),0.0034 (inactive),0.19 (inactive),-0.512 (inactive),0.0707,0.176
CCN(CC)c1ccc(N2CC=CC34O[C@@H]5C=CCCOC(=O)C5[C@H]3C(=O)N(CCO)[C@@H]4C2=O)cc1 (stereo not given in full),-0.126,1.11,-0.618,0.766,-0.073,-0.178,0.0903 (inactive),0.277,0.639,-0.0198 (inactive),0.0656,-0.371 (inactive),-0.281 (inactive),-1.3 (inactive),0.469 (inactive),-0.106 (inactive),0.449 (inactive),0.2 (inactive),0.553,0.0074
C=C(COC)C(=O)CC[C@@H](OC(=O)c1cccnc1)c1ccccc1OCCO,-0.0755,0.46,-1.16,-3.38,-3.82,-0.758,1.08 (inactive),-0.67,-2.43,0.1 (inactive),-0.956,-0.585 (inactive),-3.09 (inactive),-0.4 (inactive),0.519 (inactive),-0.0421 (inactive),0.325 (inactive),0.206 (inactive),-3.63,-0.0663
CCOC(=O)C[C@H]1[C@H](OC(=O)c2ccccc2-c2ccccc2)[C@@H](NC(=O)c2ccccc2)c2cc(OCCCO)ccc2N1C(=O)c1ccccc1,-0.164,-0.603,-0.56,-0.162,-0.559,-0.127,-0.0812 (inactive),-0.485,0.318,-0.336 (inactive),-0.632,0.474 (inactive),-0.287 (inactive),0.374 (inactive),-0.0582 (inactive),0.383 (inactive),-0.536 (inactive),-0.508 (inactive),-0.0741,0.0871
CN1C(=O)[C@@]2(Cc3ccccc3)N=C(c3ccc(OCCCO)cc3)O[C@H]2c2ccccc21,-1.11,-0.597,-1.61,-2.71,-4.45,0.384,1.69 (inactive),-1.26,-1.89,-0.788 (inactive),-0.286,-6.2 (inactive),-2.4 (inactive),0.271 (inactive),1.14 (inactive),0.202 (inactive),0.432 (inactive),0.514 (inactive),-1.99,0.283
